This is one part of a sample in which hits are shown more often than they occur.
IMPase cell inh: IMPase inhibition in cells; P97697; 120,000 tested, under 10 active; inhibition (IP1 accumulation), % at 46.1 µM; CHO-M1 cells, IP1 accumulation, HTRF TR-FRET ratio; active = well fitted curve in the direction sought with a large enough effect in the signal ratio, not every such curve was filed as active; inconclusive = small, poorly fitted or top-dose-only effect, or a change in a side signal; inactive = no such curve, though single readings can be large or run the other way; the % refers to the signal ratio;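 note: cells stimulated with carbachol in lithium chloride buffer; plate controls were DMSO basal wells for no effect and reference inhibitor wells for full effect; higher means more IMPase inhibition seen as more IP1 and lower FRET ratio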
Target sequence (P97697 whole entry, looked up): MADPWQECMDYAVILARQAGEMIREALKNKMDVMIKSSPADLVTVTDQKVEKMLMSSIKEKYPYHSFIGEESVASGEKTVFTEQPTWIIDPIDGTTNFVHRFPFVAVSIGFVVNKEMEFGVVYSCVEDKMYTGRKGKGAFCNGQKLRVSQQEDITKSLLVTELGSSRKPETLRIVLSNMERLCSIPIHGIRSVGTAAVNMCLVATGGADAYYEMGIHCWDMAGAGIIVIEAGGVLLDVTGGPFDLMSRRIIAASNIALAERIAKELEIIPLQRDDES
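Cellular IMPase inhibition is scored as a rise in cytosolic IP1, detected by competitive TR-FRET between d2-labelled IP1 and a europium anti-IP1 antibody. M1-expressing CHO cells were stimulated with carbachol for 30 min at 37C, with lithium (50 mM LiCl) present in the buffer.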
Imprint erasure: inducers of genomic imprint erasure in mouse ES cells. 110,000 tested, 0.02% active. AID 1948. Potency, µM (titrated, usually from 60.7 µM), for inactives: at the top dose activity change, positive = activation, usual class: activators. mouse ES Peg3-LacZ reporter, beta-gal luminescence, 40 h; note: potency is the fitted concentration of half-maximal effect
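Gelatin-coated wells received 300 freshly trypsinized female ES cells with a Peg3LacZ-Neo reporter on the maternal allele, then incubated 40 hours at 37C. BetaGlo was added for 5 minutes at room temperature before a single luminescence read.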
FLuc inh: inhibitors of firefly luciferase | P08659 | purified firefly luciferase, luminescence, 8 min | Potency, µM (doses to about 57.1 µM), inactives show at the top dose activity change, negative = inhibition, most hits filed as inhibitors | 72,000 tested, 2.2% active | AID 411; note: potency is the fitted concentration of half-maximal effect; % is set by controls: 0 for no effect and ±100 for the full control effect; nearly all actives have a fitted effect of over 40% in size
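Titration-based qHTS; buffer 50 mM imidazole pH 7.2, 50 mM KCl, 7 mM MgCl2, 10 uM ATP, 0.01% Tween 20, 0.05% BSA; luciferase/luciferin detector mix added after compound; 8 min, ambient; luminescence.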
IkB signaling: inhibitors of IkB signaling in ABC-DLBCL cells; ABC-DLBCL IkBa-CBG/CBR dual luciferase ratio, 4 h; response scale: scaled: untreated 0%, proteasome inhibitor 100%; Potency, µM (highest dose often 57.1 µM), without a hit: at the top dose IkBa stabilization activation; 110,000 tested, 0.04% active; active = well fitted curve in the direction sought with a large enough effect in the signal ratio, not every such curve was filed as active; inconclusive = small, poorly fitted or top-dose-only effect, or a change in a side signal; the % refers to the signal ratio;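 note: potency is the fitted concentration of half-maximal effect; the direction sought is a rising ratio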
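In this assay, an IκBα–CBG68 fusion accumulates when IKK-driven degradation is blocked; native CBR normalizes for cell number. OCI-Ly3 cells were treated 4 h with compound and doxycycline, then green and red light read after Chroma-Glo addition.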
p53ts 32C tox: kills p53ts cells at the permissive temperature. AID 924. H1299-p53A138V at 32C, ATP luminescence viability, 24 h. Potency, µM (top dose mostly 46.1 µM), inactives show at the top dose activity change, negative = cytotoxicity, actives largely listed as cytotoxic. 130,000 tested, 0.93% active;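 note: potency is the fitted concentration of half-maximal effect; 0% = DMSO and -100% = full killing by reference compound; nearly all actives have a fitted effect of over 55% in size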
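H1299-p53 A138V cells (temperature-sensitive p53) exposed 24 h to up to 46 uM compound at 32C, where p53 is wild-type in conformation. Viability read as ATP luminescence and normalised to DMSO and 100 uM tamoxifen. AC50 fitted with the Hill equation.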
p53ts 39C tox: p53ts cell cytotoxicity, nonpermissive temperature; H1299-p53A138V viability at 39C, ATP luminescence, 24 h; Potency, µM (series often up to 46.1 µM), for inactives: at the top dose activity change, negative = cell killing, most hits filed as cytotoxic; 130,000 tested, 1.5% active; note: potency is the fitted concentration of half-maximal effect; % is set by controls: 0 for no effect and ±100 for the full control effect; nearly all actives have a fitted effect of over 55% in size
Active calls of the source: *; ? = inconclusive; · = no result given; [ ] = remark or other dose. Unless noted, calls come from the whole dose curve; as a rule, active = well fitted curve in the direction sought with a large enough effect; inconclusive = small, poorly fitted or top-dose-only effect, or another doubt; inactive = no such curve, though single readings can be large; an effect the other way counts as inactive or inconclusive.

SMILES	IMPase cell inh	Imprint erasure	FLuc inh	IkB signaling	p53ts 32C tox	p53ts 39C tox
Cc1ccccc1-c1ncnn1-c1sc2c(c1C#N)CCCCC2	-11.7	-14.6%[10.9 µM]	·	?	?	12.6µM*
Cc1ccc(-c2cc(C(=O)Nc3c(C#N)cnn3C)no2)cc1	10.6	-27.0%	12.6µM*	-1.9%	?	?
CC1CCCN(c2ncnc3c2cnn3-c2ccc(F)cc2)C1 (stereo unspecified)	·	-47.4%[10.9 µM]	·	6.2%	2µM*	2µM*
O=C(Nc1ccc2nc(-c3cccs3)[nH]c2c1)c1ccco1	·	-24.4%	10µM*	1.5%	?	12.6µM*
Oc1ccc(-c2csc(NCc3ccco3)n2)cc1	-0.2	-28.2%	25.1µM*	0.9%	-3.4%	-29.7%
CCC(=O)N1CCN(c2ccc(NC(=O)c3cc4ccccc4o3)cc2Cl)CC1	19.1	-13.9%	-7.5%	?	?	?
COc1ccc(/C=C/C(=O)Nc2ccccc2C(=O)O)cc1OC	-3.5	-58.7%	?	·	?	12.6µM*
COc1ccc(NC(=O)/C=C\c2ccc(Cl)cc2)cc1	-5.6	·	12.6µM*	?	?	?
Oc1ccc(Nc2nc(-c3ccc(Cl)cc3)nc3ccccc23)cc1	12.4	7.8%[10.9 µM]	·	?	?	15.8µM*
CCCCCCCCCCCCCCCCCCOC[C@@H](COP(=O)([O-])OCC[N+](C)(C)C)OC	?	·	-2.6%	-2.2%	1.6%	14.8%
Cc1ccc(-c2cc(C(=O)Nc3cccnc3)c3ccccc3n2)o1	-5.7	-33.2%	7.94µM*	22.2%	-16.6%	-11.0%
COCCCNC(=O)c1ccc2c(c1)N(Cc1ccccc1)C(=O)c1ccccc1S2	·	-16.8%[10.9 µM]	·	1.2%	-1.5%	?
O=C(c1cnccn1)N1CCC2(CCCN(C(c3ccccc3)c3ccccc3)C2)CC1	·	·	0.0%[11.4 µM]	2.0%[11.4 µM]	-17.2%	?
O=C(COc1ccc(Cl)cc1Cl)NC(=O)N1CCCCC1	0.6	-5.0%	-24.3%	2.4%	12.6µM*	?
COc1cc2c(C#N)c(N3CCOCC3)nc(N)c2c(N)n1	?	-16.7%	?	-0.3%	-13.3%	-12.9%
O=C(CSc1nc2ccccc2nc1Cc1ccc(Cl)cc1)N1CCN(c2ccccc2F)CC1	·	3.6%[10.9 µM]	·	-2.8%	6.9%	-3.9%
Cc1ccc(C(=O)/C=C/Nc2ccc3c(c2)OCO3)cc1	-6.7	·	·	·	·	·
CC(C)(C)C(=O)Nc1ccc(-c2nc3ccccc3s2)cc1	·	-74.0%[10.9 µM]	·	-0.7%	0.316µM*	0.316µM*
O=C(N/N=C/c1ccncc1)c1cc2c(ccc3ccccc32)o1	4.6	·	·	·	·	·
COc1ccc(NC(=O)CSc2nnc3scc(-c4ccc(Cl)cc4)n23)cc1	2.1	-12.8%[10.9 µM]	·	?	?	12.6µM*
COc1cccc(CNc2cc(C)nc3nc(-c4ccc(C)cc4)nn23)c1	·	-13.5%[10.9 µM]	·	?	?	7.94µM*
Cc1nn2cc(-c3ccc(OC(C)C)cc3)nc2s1	·	-62.7%[10.9 µM]	·	-4.0%	12.6µM*	10µM*
CCCc1[nH]n(-c2nc3ccccc3s2)c(=O)c1C=NCCN1CCOCC1	-4.7	·	-4.5%[25.5 µM]	·	·	·
Cc1ccc(C)c(Cn2c(=O)n(CCCCC(=O)NCc3ccccc3Cl)c(=O)c3ccccc32)c1	·	10.5%[10.9 µM]	·	2.6%	3.2%	25.1µM*
Cc1ccccc1-c1noc(-c2ccc(O)cc2)n1	-6.0	-93.9%	20µM*	?	-18.5%	-15.0%
O=C1c2ccccc2-c2cc([N+](=O)[O-])c([N+](=O)[O-])cc21	·	-39.7%[10.9 µM]	-4.4%[11.4 µM]	3.98µM*	-21.2%[9.22 µM]	36.5%[9.22 µM]
COc1ccc(NC(=O)c2nc(S(=O)(=O)Cc3ccc(C)cc3)ncc2Cl)cc1	·	-29.5%[10.9 µM]	·	-4.0%	?	6.31µM*
CNc1nc(-c2cccc(C#N)c2)nc2ccccc12	·	1.26µM*	-11.8%[2.29 µM]	-2.9%[11.4 µM]	6.1%	-7.6%
